The values below come from ChEMBL document CHEMBL2218924, “A broad activity screen in support of a chemogenomic map for kinase signalling research and drug discovery” (Biochem J, 2013).

For test [1], the target named is T1, Serine/threonine-protein kinase TBK1 (Homo sapiens) (UniProt Q9UHD2).
T1 sequence (whole entry): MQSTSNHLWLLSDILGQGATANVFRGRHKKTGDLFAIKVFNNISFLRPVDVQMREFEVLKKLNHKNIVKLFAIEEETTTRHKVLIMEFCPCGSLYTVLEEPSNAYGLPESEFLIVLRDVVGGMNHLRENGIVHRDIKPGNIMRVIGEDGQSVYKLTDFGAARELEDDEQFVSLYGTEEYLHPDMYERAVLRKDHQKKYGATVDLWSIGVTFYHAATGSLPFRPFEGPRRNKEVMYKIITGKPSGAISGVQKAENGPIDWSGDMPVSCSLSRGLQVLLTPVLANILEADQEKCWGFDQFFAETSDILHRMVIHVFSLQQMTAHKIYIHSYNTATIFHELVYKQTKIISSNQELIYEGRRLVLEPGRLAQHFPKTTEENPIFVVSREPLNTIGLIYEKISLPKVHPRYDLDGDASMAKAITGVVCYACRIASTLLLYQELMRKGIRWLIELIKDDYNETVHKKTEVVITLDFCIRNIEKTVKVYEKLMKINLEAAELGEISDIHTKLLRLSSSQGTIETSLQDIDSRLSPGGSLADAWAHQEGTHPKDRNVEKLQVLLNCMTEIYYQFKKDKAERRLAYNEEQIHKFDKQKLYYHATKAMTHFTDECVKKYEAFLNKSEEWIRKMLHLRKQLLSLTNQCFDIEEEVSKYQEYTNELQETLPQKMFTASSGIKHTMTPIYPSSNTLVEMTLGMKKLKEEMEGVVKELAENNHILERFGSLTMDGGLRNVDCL
The note with it: at 10 µM.

For test [2], the target named is T2, TGF-beta receptor type-1 (Homo sapiens) (UniProt P36897).
T2 sequence (whole entry): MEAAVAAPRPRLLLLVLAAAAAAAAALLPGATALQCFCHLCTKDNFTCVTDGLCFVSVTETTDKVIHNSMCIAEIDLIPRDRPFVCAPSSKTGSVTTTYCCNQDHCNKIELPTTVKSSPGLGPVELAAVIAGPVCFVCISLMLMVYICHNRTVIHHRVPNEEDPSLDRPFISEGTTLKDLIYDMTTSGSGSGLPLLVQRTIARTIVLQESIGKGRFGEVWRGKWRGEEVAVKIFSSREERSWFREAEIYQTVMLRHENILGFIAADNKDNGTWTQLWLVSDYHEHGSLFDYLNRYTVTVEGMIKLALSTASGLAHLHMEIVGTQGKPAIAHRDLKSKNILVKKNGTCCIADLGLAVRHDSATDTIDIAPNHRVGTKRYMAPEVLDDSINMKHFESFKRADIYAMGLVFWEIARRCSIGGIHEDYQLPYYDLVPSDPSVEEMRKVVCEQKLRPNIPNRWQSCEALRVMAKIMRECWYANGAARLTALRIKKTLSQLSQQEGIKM
To be noted: at 1 µM.

The target in test [3] is T2, TGF-beta receptor type-1 (Homo sapiens). The note with it: at 10 µM.
Test [4] deals with Insulin-like growth factor 1 receptor (Homo sapiens) (UniProt P08069). To be noted: at 1 µM.
Sequence of Insulin-like growth factor 1 receptor (Homo sapiens) (P08069 31-736 limits assumed): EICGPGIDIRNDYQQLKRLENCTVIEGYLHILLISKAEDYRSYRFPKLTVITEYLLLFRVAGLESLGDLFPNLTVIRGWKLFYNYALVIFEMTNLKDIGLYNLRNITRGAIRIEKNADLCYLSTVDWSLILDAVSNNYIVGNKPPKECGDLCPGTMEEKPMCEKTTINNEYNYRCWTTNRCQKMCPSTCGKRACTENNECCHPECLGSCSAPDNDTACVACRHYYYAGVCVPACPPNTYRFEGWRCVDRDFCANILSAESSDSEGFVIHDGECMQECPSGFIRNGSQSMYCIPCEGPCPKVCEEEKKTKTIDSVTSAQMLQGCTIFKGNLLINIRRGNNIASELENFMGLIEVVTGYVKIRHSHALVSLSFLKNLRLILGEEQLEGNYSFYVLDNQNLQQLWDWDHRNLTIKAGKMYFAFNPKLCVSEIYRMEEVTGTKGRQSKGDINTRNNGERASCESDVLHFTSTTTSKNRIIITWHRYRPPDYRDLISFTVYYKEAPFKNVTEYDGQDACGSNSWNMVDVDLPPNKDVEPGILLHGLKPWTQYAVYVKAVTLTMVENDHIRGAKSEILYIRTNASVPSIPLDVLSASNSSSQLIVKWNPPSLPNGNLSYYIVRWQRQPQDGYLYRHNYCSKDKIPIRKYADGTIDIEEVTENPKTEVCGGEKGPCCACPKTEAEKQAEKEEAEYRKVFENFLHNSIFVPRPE
Sequence of Insulin-like growth factor 1 receptor (Homo sapiens) (P08069 741-1367 limits assumed): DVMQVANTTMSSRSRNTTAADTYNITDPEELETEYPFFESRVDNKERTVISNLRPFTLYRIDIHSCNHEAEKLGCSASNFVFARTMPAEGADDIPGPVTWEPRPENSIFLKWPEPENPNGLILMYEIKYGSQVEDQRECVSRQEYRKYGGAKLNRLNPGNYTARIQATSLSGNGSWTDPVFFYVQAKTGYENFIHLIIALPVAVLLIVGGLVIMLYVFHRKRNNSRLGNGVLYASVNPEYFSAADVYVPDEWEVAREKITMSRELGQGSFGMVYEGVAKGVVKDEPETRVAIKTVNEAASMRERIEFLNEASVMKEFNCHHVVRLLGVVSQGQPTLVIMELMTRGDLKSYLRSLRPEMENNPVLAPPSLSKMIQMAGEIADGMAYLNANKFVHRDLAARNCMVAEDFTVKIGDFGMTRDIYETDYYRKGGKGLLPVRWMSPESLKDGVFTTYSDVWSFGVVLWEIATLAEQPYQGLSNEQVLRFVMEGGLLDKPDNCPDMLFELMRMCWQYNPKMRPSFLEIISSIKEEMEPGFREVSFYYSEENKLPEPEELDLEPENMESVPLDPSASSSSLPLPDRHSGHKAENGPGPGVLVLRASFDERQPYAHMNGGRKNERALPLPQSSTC
Test [5] shares this target. To be noted: at 10 µM.
For test [6], the target named is T3, Inhibitor of nuclear factor kappa-B kinase subunit alpha (Homo sapiens) (UniProt O15111).
T3 sequence (whole entry): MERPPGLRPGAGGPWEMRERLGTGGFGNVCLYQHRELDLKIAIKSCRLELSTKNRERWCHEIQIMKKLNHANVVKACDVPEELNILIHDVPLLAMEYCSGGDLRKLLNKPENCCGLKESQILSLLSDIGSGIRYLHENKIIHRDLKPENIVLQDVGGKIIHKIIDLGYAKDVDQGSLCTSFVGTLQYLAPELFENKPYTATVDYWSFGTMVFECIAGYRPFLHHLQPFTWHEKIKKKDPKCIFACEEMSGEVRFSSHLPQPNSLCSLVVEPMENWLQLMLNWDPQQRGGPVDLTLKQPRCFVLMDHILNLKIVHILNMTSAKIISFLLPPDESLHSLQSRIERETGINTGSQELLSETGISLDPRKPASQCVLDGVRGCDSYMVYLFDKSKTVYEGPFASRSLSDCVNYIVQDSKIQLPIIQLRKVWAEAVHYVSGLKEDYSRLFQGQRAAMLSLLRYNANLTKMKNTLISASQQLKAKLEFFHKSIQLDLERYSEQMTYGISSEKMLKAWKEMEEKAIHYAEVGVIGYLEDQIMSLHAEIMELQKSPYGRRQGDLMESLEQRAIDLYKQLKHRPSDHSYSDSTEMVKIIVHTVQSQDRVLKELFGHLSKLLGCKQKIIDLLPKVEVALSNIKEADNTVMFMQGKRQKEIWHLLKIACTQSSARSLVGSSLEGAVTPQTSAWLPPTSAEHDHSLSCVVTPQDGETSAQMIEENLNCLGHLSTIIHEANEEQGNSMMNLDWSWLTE
To be noted: at 1 µM.

The target of test [7] is T3, Inhibitor of nuclear factor kappa-B kinase subunit alpha (Homo sapiens). The note with it: at 10 µM.
The target in test [8] is T4, Inhibitor of nuclear factor kappa-B kinase subunit beta (Homo sapiens) (UniProt O14920).
T4 sequence (whole entry): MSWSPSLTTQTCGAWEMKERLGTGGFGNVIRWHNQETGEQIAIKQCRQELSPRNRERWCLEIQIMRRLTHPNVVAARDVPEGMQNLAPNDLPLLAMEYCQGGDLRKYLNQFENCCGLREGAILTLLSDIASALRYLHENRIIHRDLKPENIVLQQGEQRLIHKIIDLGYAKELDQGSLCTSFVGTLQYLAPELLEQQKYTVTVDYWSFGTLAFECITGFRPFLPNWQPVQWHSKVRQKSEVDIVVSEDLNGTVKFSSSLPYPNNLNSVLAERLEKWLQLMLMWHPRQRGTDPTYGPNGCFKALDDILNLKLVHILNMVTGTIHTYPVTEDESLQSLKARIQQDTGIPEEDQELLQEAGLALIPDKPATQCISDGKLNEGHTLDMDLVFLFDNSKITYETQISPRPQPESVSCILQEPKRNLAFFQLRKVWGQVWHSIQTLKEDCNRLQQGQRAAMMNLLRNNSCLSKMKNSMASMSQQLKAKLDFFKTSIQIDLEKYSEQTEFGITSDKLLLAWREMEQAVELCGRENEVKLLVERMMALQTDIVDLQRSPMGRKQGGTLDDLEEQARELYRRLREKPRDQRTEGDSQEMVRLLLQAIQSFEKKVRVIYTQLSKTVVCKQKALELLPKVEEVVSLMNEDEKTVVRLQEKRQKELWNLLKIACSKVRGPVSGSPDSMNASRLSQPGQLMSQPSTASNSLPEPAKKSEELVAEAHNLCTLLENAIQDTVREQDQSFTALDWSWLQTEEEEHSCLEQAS
The note with it: at 1 µM.

Test [9] deals with T4, Inhibitor of nuclear factor kappa-B kinase subunit beta (Homo sapiens). The note with it: at 10 µM.
In test [10] the target is Insulin receptor (Homo sapiens) (UniProt P06213). The note with it: at 1 µM.
Sequence of Insulin receptor (Homo sapiens) (P06213 28-758 limits assumed): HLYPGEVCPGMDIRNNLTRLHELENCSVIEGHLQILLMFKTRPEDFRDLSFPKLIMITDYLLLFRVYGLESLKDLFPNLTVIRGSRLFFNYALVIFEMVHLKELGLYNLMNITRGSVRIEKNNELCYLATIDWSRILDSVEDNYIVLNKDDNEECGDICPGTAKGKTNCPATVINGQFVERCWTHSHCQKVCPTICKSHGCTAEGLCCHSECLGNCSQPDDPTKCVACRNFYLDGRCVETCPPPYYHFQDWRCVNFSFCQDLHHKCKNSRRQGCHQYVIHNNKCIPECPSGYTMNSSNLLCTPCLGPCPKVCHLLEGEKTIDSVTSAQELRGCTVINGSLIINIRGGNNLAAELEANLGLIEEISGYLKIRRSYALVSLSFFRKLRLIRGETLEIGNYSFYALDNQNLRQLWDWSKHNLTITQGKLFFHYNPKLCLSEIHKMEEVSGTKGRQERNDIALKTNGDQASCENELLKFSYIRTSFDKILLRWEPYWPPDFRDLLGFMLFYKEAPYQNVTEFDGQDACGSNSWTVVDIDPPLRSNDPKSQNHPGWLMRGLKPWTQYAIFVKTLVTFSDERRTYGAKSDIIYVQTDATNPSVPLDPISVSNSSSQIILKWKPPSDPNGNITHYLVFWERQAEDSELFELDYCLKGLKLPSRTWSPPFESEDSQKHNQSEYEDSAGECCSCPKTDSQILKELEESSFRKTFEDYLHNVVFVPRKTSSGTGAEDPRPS
Sequence of Insulin receptor (Homo sapiens) (P06213 763-1382 limits assumed): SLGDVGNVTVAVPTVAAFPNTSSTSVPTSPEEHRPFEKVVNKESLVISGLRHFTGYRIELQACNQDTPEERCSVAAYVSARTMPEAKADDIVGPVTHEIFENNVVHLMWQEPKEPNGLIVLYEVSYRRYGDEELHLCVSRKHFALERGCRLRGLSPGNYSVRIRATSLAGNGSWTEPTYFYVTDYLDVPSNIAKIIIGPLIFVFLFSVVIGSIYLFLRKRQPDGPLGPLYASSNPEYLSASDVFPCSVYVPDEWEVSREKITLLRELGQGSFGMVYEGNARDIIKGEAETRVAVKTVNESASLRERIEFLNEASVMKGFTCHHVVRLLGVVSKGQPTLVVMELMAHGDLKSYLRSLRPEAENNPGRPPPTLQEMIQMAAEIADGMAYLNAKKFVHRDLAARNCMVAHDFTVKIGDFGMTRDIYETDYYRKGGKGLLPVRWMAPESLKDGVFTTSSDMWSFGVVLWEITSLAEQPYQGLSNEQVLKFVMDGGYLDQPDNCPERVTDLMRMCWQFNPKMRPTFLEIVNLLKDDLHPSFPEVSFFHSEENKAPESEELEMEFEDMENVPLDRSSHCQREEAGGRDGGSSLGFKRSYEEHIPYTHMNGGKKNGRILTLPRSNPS

For the compound `O=c1cc(-c2cccc3c2Sc2ccccc2S3)oc(N2CCOCC2)c1`, the residual activity – broadly, the signal under treatment as a percentage of the control signal – in test [1] is 80%; in test [2], 114%; in test [3], 88%; in [4] it was 105%; in [5] it was 101%; in [6], 98%. The residual activity was 93% in [7], 106% in [8], 103% in test [9] and 105% in test [10].
